Shown are actives, neighbours in structure and some others; about 4.5% of the full set was active somewhere.
EBNA-1 inh: EBNA-1 DNA-binding inhibitors, primary screen, biochemical, fluorescence polarization; AID 1950, 2009; inhibition, % at 14.8 µM; 0.34% of 300,000 active; in the data active = inhibition above about 28%
NR3A LBD binder: binders of NR3A ligand-binding domain, primary screen, biophysical, differential scanning fluorimetry, uHTS. Glutamate receptor ionotropic, NMDA 3A (GRIN3A) ligand-binding domain. NR3A LBD differential scanning fluorimetry, Tm shift; 0% = protein alone, 100% = glycine-bound protein. Tm shift relative to glycine control, % at 25 µM. 2.5% of 340,000 active. AID 1259313, 2017;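 active = melting temperature shift of at least 10% of the positive control shift, at one fixed dose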
ZTA counter: counter-screen for EBNA-1 inhibitors: inhibitors of Epstein-Barr virus ZTA. P03206. 0.15% of 320,000 active. inhibition, % at 11 µM. ZTA-DNA binding, fluorescence polarization; in the data active = inhibition above about 33%
Target sequence (P03206 whole entry, looked up): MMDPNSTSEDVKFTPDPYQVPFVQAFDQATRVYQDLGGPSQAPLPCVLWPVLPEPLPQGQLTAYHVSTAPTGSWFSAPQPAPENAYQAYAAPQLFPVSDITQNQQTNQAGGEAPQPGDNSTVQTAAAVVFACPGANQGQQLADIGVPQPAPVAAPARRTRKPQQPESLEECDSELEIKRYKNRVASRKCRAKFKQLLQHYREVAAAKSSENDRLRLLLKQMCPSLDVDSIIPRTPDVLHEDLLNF
Rpn11 block: Rpn11 (PSMD14) deubiquitinase inhibitors, primary screen, biochemical, fluorescence polarization, uHTS; 26S proteasome non-ATPase regulatory subunit 14 (Homo sapiens), O00487; human 26S proteasome, Ub4-pepOG fluorescence polarization; 20S core pre-blocked with epoxomicin; inhibition, % at 20 µM; 0.59% of 360,000 active;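 active = inhibition at 20 µM, scaled to each plate's controls, above about 33%, limit read from the data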
TPT1 inh: Candida albicans TPT1 enzyme inhibitors, primary screen, biochemical, fluorescence polarization. tRNA 2'-phosphotransferase TPT1 (Candida albicans SC5314). recombinant caTPT1, FP RNA substrate dephosphorylation. inhibition, % at 5 µM. 0.81% of 300,000 active. AID 1962, 2009;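 active = inhibition above the mean of all tested compounds plus 3 SD, set per screening campaign, cut at about 24% in these data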
dFosB act-1: activators of delta FosB homodimer, primary screen, biochemical, fluorescence polarization, TAMRA-CDK5 oligo, single point; Protein FosB (Mus musculus), P13346; purified delta FosB; percent of positive-control signal above neutral wells; activation, % at 25 µM; 0.99% of 340,000 active;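 active = mean activation above about 17%, with every replicate also reaching it, limit read from the data, passing the limit was not always enough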
Target sequence (P13346 whole entry, looked up): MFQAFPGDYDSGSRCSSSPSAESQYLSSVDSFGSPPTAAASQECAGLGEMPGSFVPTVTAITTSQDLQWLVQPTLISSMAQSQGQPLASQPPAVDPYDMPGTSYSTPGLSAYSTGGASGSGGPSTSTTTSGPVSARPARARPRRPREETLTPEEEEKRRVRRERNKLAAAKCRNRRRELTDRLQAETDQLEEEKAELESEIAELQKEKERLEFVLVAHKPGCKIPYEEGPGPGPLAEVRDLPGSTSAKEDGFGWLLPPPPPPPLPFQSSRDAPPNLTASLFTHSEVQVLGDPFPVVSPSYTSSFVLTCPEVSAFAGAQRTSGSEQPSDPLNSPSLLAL
dFosB act-2: activators of mouse delta FosB DNA binding, confirmation, biochemical, fluorescence polarization, TAMRA-CDK5 oligo, cherry-picked samples; shares compounds with dFosB act-1; purified delta FosB; normalised: neutral wells 0, positive control 100; activation, % at 24.9 µM; 2,400 tested, under 10 active; AID 588690, 2011;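 active = highest replicate activation at or above 34% and every replicate reaching that threshold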;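 also: higher polarization means more probe DNA bound by delta FosB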
Large screens that a line does not name were inactive (follow-up assays come after a bar, where shown).

O=C(Nc1nc(-c2ccccc2Cl)cs1)c1cccnc1	NR3A LBD binder 10, dFosB act-1 29 | dFosB act-2 inactive
O=C(COC(=O)/C=C/c1ccc(Cl)cc1)Nc1ccc2[nH]c(=O)[nH]c2c1	dFosB act-1 22 | dFosB act-2 inactive
O=C(COc1ccccc1[N+](=O)[O-])Nc1ccc(NC(=O)c2cc3ccccc3o2)cc1	NR3A LBD binder 12, dFosB act-1 54 | dFosB act-2 inactive
COc1ccc(NC(=O)c2cc(S(=O)(=O)N3CCCCC3)c[nH]2)c(OC)c1	none
CN(C)c1nc(N/N=C/c2c[nH]c3ccccc23)nc(N2CCOCC2)n1	none
O=C(CC(=O)c1cccc([N+](=O)[O-])c1)Nc1ccccc1Cl	none
Cc1ccnc(NS(=O)(=O)c2ccc(NC(=O)c3ccccc3F)cc2)n1	none
CN(C)S(=O)(=O)c1ccc2oc(SCC(=O)c3c(N)n(C4CC4)c(=O)[nH]c3=O)nc2c1	dFosB act-1 20 (no result: EBNA-1 inh, TPT1 inh) | dFosB act-2 inactive
CCOC(=O)CSc1nc(C)cc(C)n1	dFosB act-1 16 | dFosB act-2 inactive
Cc1ccc(Nc2c(-c3ccccn3)nc3ccc(C)cn23)cc1	dFosB act-1 inconclusive
Cc1cc(OCC(=O)OCC(=O)NC2CCCCCC2)ccc1Cl	none (no result: EBNA-1 inh, TPT1 inh)
Cc1[nH]c2ccccc2c1/C=N/n1cnnc1	none
COCCNC(=O)c1onc(CSc2ccccc2)c1C(=O)NCCOC	none
O=C(/C=C/c1ccc2c(c1)OCO2)Nc1nc2ccc(F)cc2s1	dFosB act-1 30 | dFosB act-2 inactive
Cc1ccccc1C(=O)Nc1ccccc1C(=O)N1CCC(C)CC1	none
CC(C)Cc1nnc(NC(=O)CCC(=O)NCc2ccccc2Cl)s1	dFosB act-1 19 | dFosB act-2 inactive
S=c1[nH]c2cc(-c3ccccc3)ccc2o1	none (no result: NR3A LBD binder)
CC(C)c1nc2sc3c(=O)[nH]cnc3c2c2c1CCC2	none
Cc1occc1C(=O)N/N=C/c1ccc(OCc2ccccc2)cc1	NR3A LBD binder 35, dFosB act-1 30 | dFosB act-2 inactive
Cc1ccc(-c2cc(C(F)F)nc3sc4c(=O)[nH]cnc4c23)cc1	dFosB act-1 33 (no result: EBNA-1 inh, TPT1 inh) | dFosB act-2 inactive
COc1ccc(NC(=O)COC(=O)Cc2coc3cc(OC)ccc23)c(OC)c1	none (no result: EBNA-1 inh, ZTA counter, TPT1 inh)
COc1cccc2cc(-c3cc(=O)oc4ccc(OCC(C)=O)cc34)oc12	none
COc1ccc(/C=C(/NC(=O)c2cccc([N+](=O)[O-])c2)C(=O)O)cc1OC	none
CCOC(=O)c1ccc(N2C(=O)c3n[nH]c(C)c3C2c2cccnc2)cc1 (stereo unspecified)	none
Cc1ccc(-c2nn(CC(=O)NC(C)c3ccccc3)c(=O)c3ccccc23)cc1 (stereo unspecified)	dFosB act-1 28 | dFosB act-2 inactive
Nc1nonc1-n1nnc(C(=O)N/N=C/c2ccc(Br)cc2)c1-c1ccc2c(c1)OCO2	dFosB act-1 21 | dFosB act-2 inactive
Cc1cc(C)cc(NC(=O)CSc2nnc(NC(=O)C3CC3)s2)c1	dFosB act-1 28 | dFosB act-2 inactive
Cc1ccc(NCc2nnc(SCC(=O)c3ccc4c(c3)OCCO4)o2)c(C)c1	dFosB act-1 29 | dFosB act-2 inactive
CSc1nc(=S)c2[nH]c(=S)[nH]c2[nH]1	none (no result: EBNA-1 inh, ZTA counter, TPT1 inh)
Cc1cccc(NC(=S)N/N=C/c2ccc(Cl)c([N+](=O)[O-])c2)c1	dFosB act-1 20 | dFosB act-2 inactive
CCCCc1ccc(NC(=O)N2CCN(c3cc(C)nc4ccccc34)CC2)c(C)c1	dFosB act-1 37 | dFosB act-2 inactive
CCOc1ccc2nc(N(CCN(C)C)C(=O)c3ccc4c(c3)CCCC4)sc2c1	dFosB act-1 30 | dFosB act-2 inactive
N/C(=N\c1nc(CSc2nnnn2-c2ccccc2)cc(=O)[nH]1)Nc1ccccc1	none (no result: NR3A LBD binder, Rpn11 block, dFosB act-1)
Cc1noc(C)c1S(=O)(=O)Nc1ccc2c(c1)C(=O)N([C@@H](C)CO)C[C@H](C)[C@@H](CN(C)Cc1ccc(C(F)(F)F)cc1)OCCCC[C@H](C)O2	none (no result: EBNA-1 inh, NR3A LBD binder, ZTA counter, TPT1 inh, dFosB act-1)
O=C(Nc1ccc(Cl)cc1)Nc1nnc(CSCc2ccc(Cl)cc2)s1	NR3A LBD binder 24.1, dFosB act-1 18.6 | dFosB act-2 inactive
CCOc1ccc(NC(=S)Nc2ccc(F)cc2)cc1	none
CCOc1ccc(CC(=O)Nc2c(C(=O)Nc3ccccc3)oc3ccccc23)cc1OCC	dFosB act-1 27 | dFosB act-2 inactive
O=C(CNC(=O)c1cccs1)N/N=C/c1c(F)cccc1Cl	none
C[C@@H]1O[C@@H](OCCC(=O)O)[C@H](O)C[C@H]1O	none (no result: EBNA-1 inh, ZTA counter, TPT1 inh)
NS(=O)(=O)c1ccc(CCNC(=O)COC(=O)/C=C/c2ccc(OC(F)F)cc2)cc1	none (no result: EBNA-1 inh, ZTA counter, TPT1 inh)
O=C(/C=C/c1ccc2c(c1)OCO2)Nc1ccc(Cl)cn1	dFosB act-1 103 | dFosB act-2 inactive
c1ccc(-c2nc3cc4ccccc4cc3[nH]2)nc1	none
CCCN(CCC)C(=O)c1ccc2c(=O)n(Cc3ccco3)c(=S)[nH]c2c1	none
Cc1ccc(C)c(NC(=O)CCC(=O)NNS(=O)(=O)c2ccc(Cl)cc2)c1	dFosB act-1 23 (no result: EBNA-1 inh, TPT1 inh) | dFosB act-2 inactive
O=C(N/N=C/c1cccnc1)c1cccc(Br)c1	none (no result: EBNA-1 inh, ZTA counter, TPT1 inh)
CSc1ccc(S(=O)(=O)NCC(=O)OCCOc2ccccc2)cc1[N+](=O)[O-]	dFosB act-1 28 | dFosB act-2 inactive
CCOc1ccc2c(C)nc(NC3=NC(C)(C)C=C(C)N3)nc2c1	dFosB act-1 26 | dFosB act-2 inconclusive
Nc1cc(C(=O)N/N=C/c2cccc([N+](=O)[O-])c2)n[nH]c1=O	dFosB act-1 18 | dFosB act-2 inactive
CCOC(=O)Cc1csc(NC(=O)c2cccnc2)n1	none
